In the library only some 2.1% were active in any assay of this set; here they are far more common.
RN4220 kill: kills Staphylococcus aureus RN4220; AID 1259311; inhibition, % (test concentration not listed); S. aureus RN4220 growth, OD600, 16 h; 330,000 compounds, 0.33% hits; in the data active = inhibition above about 85%
CCHFV vOTU inh: CCHFV vOTU protease inhibition; 370,000 compounds, 0.55% hits; inhibition, % at 11.5 µM; Pep-AMC fluorescence; in the data active = inhibition above about 30%
Sa ugtP lethal: kills S. aureus RN4220 lacking UgtP. growth inhibition, % (test concentration not listed). S. aureus RN4220 ugtP deletion, OD600 growth, 16 h. AID 1259309. 330,000 compounds, 0.54% hits; in the data active = growth inhibition above about 68%
PfHsp40 yeast: restores yeast growth despite PfHsp40 toxicity; S. cerevisiae expressing PfHsp40, growth rescue, ATP luminescence; growth rescue, % at 12.5 µM; 340,000 compounds, 0.68% hits; in the data active = growth rescue above about 28%, passing the limit was not always enough;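 note: yeast W303a lacking pdr1 and pdr3 grown in galactose medium; growth measured after three days at 30 °C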
PrPC TRFRET: inhibitors of human cell surface prion protein PrPC; P04156; TR-FRET read-out; AID 720596; 370,000 compounds, 0.43% hits; inhibition, % at 13.8 µM; in the data active = inhibition above about 24%
PrP UTR inh: suppresses PrP 5' UTR mRNA reporter expression; cell-based PrP 5' UTR mRNA reporter, plate reader; inhibition, % (no concentration beside the values); 340,000 compounds, 0.35% hits; AID 488862; in the data active = inhibition above about 52%
PrP 5UTR single: prion 5' UTR mRNA inhibition, cherry-pick retest. shares compounds with PrP UTR inh. cell-based prion protein 5' UTR reporter, plate reader. inhibition, % at 2.5 µM. 1,100 compounds, 48% hits. AID 504592; in the data active = inhibition above about 54%
Large screens that a line does not name were inactive (follow-up assays come after a bar, where shown).

O=C(C[n+]1ccccc1)N/N=C/c1c(F)cccc1Cl	PrP UTR inh 59 (no result: RN4220 kill, Sa ugtP lethal) | PrP 5UTR single inactive
CN1CCN(c2ccc(NC(=O)N3CCc4ccccc43)cc2)CC1	PrP UTR inh 64 | PrP 5UTR single inconclusive
C=C(C)CNC(=S)NN=Cc1ccc([N+](=O)[O-])cc1	none (no result: CCHFV vOTU inh, PfHsp40 yeast, PrPC TRFRET, PrP UTR inh)
Cc1cc(NC(=O)CSc2nnc(-c3ccco3)n2C)no1	PrP UTR inh 88 | PrP 5UTR single inactive
CCOC(=O)C1C2COc3cc(OC)ccc3C2N2C(=O)N(c3ccc(OC)cc3)C(=O)[C@]12C (stereo partly specified)	none (no result: CCHFV vOTU inh, PfHsp40 yeast, PrPC TRFRET, PrP UTR inh)
CCOc1ccc(C2=Nn3c(nnc3-c3ccccc3OC)SC2)cc1	PrP UTR inh 69 | PrP 5UTR single 88
